Hits are enriched below; roughly 2.4% of the tested compounds scored in any of these assays.
D2 PAM-1: positive allosteric modulators of human D2 dopamine receptor | HEK293 T-REx D2, calcium flux, EC20 dopamine potentiation | P14416 | potentiation, % at 10 µM | actives 0.34% (n = 340,000);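 active means potentiation over 3 SD above the plate norm, cut at about 30% in these data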; further: 0% is about no effect
Target sequence (P14416 whole entry, looked up): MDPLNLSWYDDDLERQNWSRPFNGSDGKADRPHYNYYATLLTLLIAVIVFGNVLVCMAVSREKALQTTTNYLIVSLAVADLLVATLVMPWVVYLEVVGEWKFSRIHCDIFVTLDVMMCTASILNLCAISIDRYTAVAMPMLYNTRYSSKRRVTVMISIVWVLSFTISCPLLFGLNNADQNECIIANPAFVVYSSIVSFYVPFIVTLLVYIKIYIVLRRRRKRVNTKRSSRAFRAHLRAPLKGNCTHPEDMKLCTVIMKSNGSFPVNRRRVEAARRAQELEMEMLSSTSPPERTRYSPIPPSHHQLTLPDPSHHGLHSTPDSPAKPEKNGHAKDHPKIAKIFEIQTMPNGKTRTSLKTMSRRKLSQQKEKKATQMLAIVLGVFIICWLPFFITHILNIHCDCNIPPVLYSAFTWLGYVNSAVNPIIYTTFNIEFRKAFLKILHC
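Calcium flux readout, no-wash dye, 1 read/s. Inducible HEK293 Trex D2 line, overnight 30 C. Compound alone 180 s (agonist flags), then EC20 dopamine, another 180 s to score potentiation.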
D2 PAM-2: human D2 receptor positive allosteric modulation; P14416; DiscoveRx D2 beta-arrestin cells, luminescence, 90 min; 100% = 57 uM dopamine signal; potentiation, % (concentration not given with the values); actives 0.23% (n = 360,000); in the data active means potentiation above about 50%
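PathHunter beta-arrestin assay in DiscoveRx D2 cells. Compounds were added with an EC20 of dopamine (50 nM final) for 90 min at 37 deg C. Luminescence was read 1 h after detection reagent, with 57 uM dopamine as the EC100 control.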
D2 ag-1: agonists of human D2 dopamine receptor; P14416; actives 0.53% (n = 340,000); activation, % at 2 µM; HEK293 T-REx D2 cells, calcium flux agonist mode; AID 485358;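 active means activation over 3 SD above normal in the single-dose calcium agonist read, cut at about 30% in these data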; further: 0% is about no effect
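Tetracycline-induced HEK293 Trex cells with D2 receptor force-coupled to calcium signaling, plated overnight at 30 C and loaded with no-wash calcium dye. Calcium flux read kinetically for 180 s after compound addition; responses flag agonists.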
D2 antagonist: antagonists of human D2 dopamine receptor. P14416. HEK293 TREx D2 cells, calcium flux, dopamine EC80. inhibition, % at 10 µM. actives 2% (n = 340,000). AID 485344; in the data active means inhibition above about 30%; inactive means below that, where a call was filed; further: 0% is about no effect
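Calcium mobilization kinetics were recorded at 1 s intervals in tetracycline-induced HEK293 T-REx D2 cells, first for 180 s after compound addition and then 180 s after EC80 dopamine.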
D2 ag-2: agonists of human D2 dopamine receptor (beta-arrestin); P14416; DiscoveRx PathHunter D2 beta-arrestin, luminescence, 90 min; 100% = 57 uM dopamine signal; activation, % (test concentration not listed); actives 0.084% (n = 360,000); in the data active means activation above about 40%
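DiscoveRx PathHunter D2 beta-arrestin cells (2,100/well) attached overnight, then compound-stimulated 90 min at 37 C in HBSS/10 mM HEPES/0.1% Tween-20 buffer; beta-galactosidase complementation read by luminescence after 1 h at ambient temperature. Dopamine 57 uM final (EC100) as control.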
* marks the source's active call; other numbers are inactive results; ? = inconclusive; nt = not tested or not shown.

SMILES | D2 PAM-1 | D2 PAM-2 | D2 ag-1 | D2 antagonist | D2 ag-2
CC(C)c1ccc(-c2nnn(CCC(=O)O)n2)cc1 | 1 | 81* | -1 | 23 | ?
COc1cc(/C=C2\SC(=N)N(c3ccc(F)cc3)C2=O)ccc1O | -23 | -20 | 2 | 56* | 1
CCOc1ccc(CCNC(=O)Cn2ncn3nc(-c4ccc(OC)cc4)cc3c2=O)cc1 | -1 | -3 | 0 | -12 | 0
CCCS(=O)(=O)NC(=O)C1(C)CCN(C(=O)Cc2cccc(OC)c2)C1 (stereo not drawn) | nt | -6 | nt | nt | -3
O=C(Nc1nnc(S(=O)(=O)N2CCCC2)s1)c1ccccc1Cl | -4 | -2 | -2 | 35* | -5
CCNCc1nc2cc(OC)c(OC)cc2c(=O)[nH]1 | 1 | -10 | 1 | 33* | 0
COc1ccccc1NS(=O)(=O)c1cc(C(=O)NC2CCN(Cc3ccccc3)CC2)ccc1C | nt | -3 | nt | nt | 10
Cc1cccc(Nc2nc(N)c([N+](=O)[O-])c(N3CCN(C)CC3)n2)c1 | -30 | -35 | -1 | 55* | -5
COc1ccc(-c2cc3nc(NCc4ccc(C)cc4C)n(C)c(=O)c3s2)cc1OC | nt | 2 | nt | nt | -1
C[C@H]1CN([C@@H](C)CO)S(=O)(=O)c2ccc(Br)cc2O[C@@H]1CN(C)S(=O)(=O)c1ccccc1F | nt | -4 | nt | nt | -2
Cc1c(O)ccc(C(=O)CN2CCN(c3ccccc3F)CC2)c1O | 11 | -17 | 4 | -12 | -1
Cc1cc(-c2ccc(C)c(S(=O)(=O)NCCCN3CCCCCC3)c2)on1 | -11 | -38 | -2 | 34* | -5
COC(=O)c1cc2occc2n1Cc1nc(-c2ccccc2)oc1C | 4 | nt | 1 | nt | nt
C/C(=N\NC(=O)c1ccc(C)cc1C)c1ccc(-n2ccnc2)cc1 | -4 | 3 | 1 | 4 | 0
COc1cccc(-c2nc(CS(=O)(=O)CC(=O)NCc3ccc(C)cc3)c(C)o2)c1 | 8 | nt | -1 | nt | nt
CCOCC(=O)Nc1nc2ccc(OC)cc2s1 | nt | -22 | 1 | 2 | -2
O=[N+]([O-])c1nn(-c2ccc3c(c2)OCCO3)n(O)c1=NC1CCCCC1 | -3 | 118* | 1 | 7 | ?
Cc1ccc2nc(N3C(=O)C(O)=C(C(=O)c4ccco4)C3c3ccc(O)cc3)sc2c1 (stereo not drawn) | -8 | nt | 0 | -17 | nt
CN(C(=S)Nc1ccc(Oc2ccccc2)cc1)c1ccc(O)cc1 | 10 | 82* | -1 | -8 | ?
Cc1nnc2n1N=C(c1ccc(OC(F)F)cc1)C(C)S2 (stereo not drawn) | 3 | -5 | 1 | 56* | -2
CCOC(=O)c1c(-c2ccc(OC)cc2)cn2ccccc12 | -1 | -13 | -1 | 62* | -3
COC(=O)c1ccc(C)c(NC(=O)Cn2cnc3ccccc3c2=O)c1 | 0 | -1 | 1 | 35* | 0
Cc1nn(-c2ccc(N3CCCC3)nn2)c(C)c1CCC(=O)NCc1ccc(F)cc1 | -5 | nt | 0 | nt | nt
CCN1C(=O)CCC(C(=O)O)C1c1ccc(OC)cc1 (stereo not drawn) | -4 | -7 | -2 | -9 | -2
O=C(NCC1COc2ccccc2O1)c1ccc(Cl)c(S(=O)(=O)N2CCOCC2)c1 (stereo not drawn) | -1 | -1 | 1 | 31* | -2
SMILES | D2 PAM-1 | D2 PAM-2 | D2 ag-1 | D2 antagonist | D2 ag-2
COc1ccccc1N1CCN(S(=O)(=O)CCNC(=O)COc2ccccc2)CC1 | nt | -17 | nt | nt | 0
COc1cccc(-c2ccc3nnc(SCC(=O)N4CCCC4)n3n2)c1 | -5 | 1 | 0 | 5 | -4
CCN1CCOC(=O)C1CC(=O)Nc1cc(C)cc(C)c1 (stereo not drawn) | -3 | nt | 0 | nt | nt
CCCNC(=O)C1(C)CCN(C(=O)COc2ccc(C(C)(C)C)cc2)C1 (stereo not drawn) | nt | -7 | nt | nt | -7
COc1ccc(/C=C2\SC(=S)N(CCC(=O)N3CCCCC3)C2=O)cc1 | 16 | -24 | 0 | -5 | -6
Cc1ccc2[nH]c3c(c2c1)CCN(C)C3 | -16 | -5 | 1 | 34* | -5
N/C(COc1ncn(-c2ccccc2)n1)=N\S(=O)(=O)c1ccc(Cl)cc1Cl | 32* | 4 | 1 | -3 | -2
COc1cc(/C=C/C(=O)OCC(=O)Nc2ccc(C)cc2[N+](=O)[O-])ccc1O | 9 | -6 | 1 | -28 | -4
CCCCn1c(/N=C/c2ccc(N(C)C)cc2)nc2ccccc21 | 49* | -22 | 1 | -23 | -1

Screening data: PubChem BioAssay, National Center for Advancing Translational Sciences (NCATS)
